FLuc inh = Firefly luciferase inhibition profiling of diverse chemical library using quantitative high-throughput screening; Luciferin 4-monooxygenase (Photinus pyralis), P08659; purified P. pyralis luciferase, luminescence, biochemical; Potency, µM (titrated, usually from 115 µM), usual class: inhibitors; hit rate 2.5% among 76,000; AID 1347043, 2019; also: nearly all actives have a fitted effect of over 65% in size
Target sequence (P08659 whole entry, looked up): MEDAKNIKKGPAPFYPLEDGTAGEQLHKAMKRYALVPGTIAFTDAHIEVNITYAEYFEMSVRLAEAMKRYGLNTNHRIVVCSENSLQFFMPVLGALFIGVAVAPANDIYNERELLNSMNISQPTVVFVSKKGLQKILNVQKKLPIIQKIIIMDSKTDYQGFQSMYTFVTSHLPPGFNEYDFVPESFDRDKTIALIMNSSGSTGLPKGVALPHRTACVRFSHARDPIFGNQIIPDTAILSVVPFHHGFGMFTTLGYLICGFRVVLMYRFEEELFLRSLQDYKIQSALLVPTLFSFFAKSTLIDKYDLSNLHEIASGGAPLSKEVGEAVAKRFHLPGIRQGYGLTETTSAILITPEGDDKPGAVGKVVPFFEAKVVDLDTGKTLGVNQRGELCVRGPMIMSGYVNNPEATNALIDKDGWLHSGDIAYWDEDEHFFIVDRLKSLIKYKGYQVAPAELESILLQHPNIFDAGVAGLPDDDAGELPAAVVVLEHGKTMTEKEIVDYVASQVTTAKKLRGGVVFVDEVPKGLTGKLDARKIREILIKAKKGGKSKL
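Purified P. pyralis luciferase (10nM final) in 50mM Tris acetate pH 7.5, 10mM Mg acetate, 0.01% Tween-20, 0.05% BSA with 10uM D-luciferin and 10uM ATP. Compounds titrated qHTS. Luminescence imaged on CCD.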
HEK cytotox = Cytotoxic Profiling in HEK 293 Cell Line of Diverse Libraries Using Quantitative High-Throughput Screening. hit rate 6.6% among 94,000. HEK 293 viability, ATP luminescence (CellTiter-Glo), 48-72 h. Potency, µM (titrated, usually from 115 µM), for the others: at the highest dose activity change, negative = cytotoxicity, usual class: inhibitors; also: nearly all actives have a fitted effect of over 60% in size
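HEK 293 seeded at 250 cells/well receive compound via pintool. After 48 or 72 hr at 37 degree Celsius, 5% CO2 and 95% humidity, CellTiter-Glo is dispensed and luminescence read following 10 min at room temperature.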
NIH3T3 tox = Cytotoxic Profiling in NIH 3T3 Cell Line of Diverse Libraries Using Quantitative High-Throughput Screening; NIH 3T3 viability, CellTiter-Glo ATP luminescence, 48-72 h; Potency, µM (highest dose often 96.7 µM), inactives show top-dose activity change, negative = cytotoxicity, most hits filed as inhibitors; hit rate 4.3% among 94,000; AID 1345082, 2018; also: nearly all actives have a fitted effect of over 55% in size
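NIH 3T3 cells at 400 cells/well received 23 nL of compound by pintool and were incubated 48 or 72 h at 37 °C. Viability was read as ATP-coupled CellTiter-Glo luminescence.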
NPR1 antag = Natriuretic polypeptide receptor (hNpr1) antagonism - Primary qHTS; hit rate 1.6% among 76,000; Potency, µM (top dose mostly 46.3 µM), for the others: at the top dose activity change, negative = inhibition, most hits filed as inhibitors; AID 1347048, 2019; HEK293 hNpr1 GloSensor cGMP, ANP-stimulated luminescence; calls by dose curve; also: nearly all actives have a fitted effect of over 60% in size
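Compound pre-incubated 30 min at room temperature on GloSensor-loaded HEK293 cells stably carrying hNpr1 and the pGS-40F cGMP biosensor. Stimulation uses hNppA at 0.1 nM final; luminescence is taken at baseline and 20 min post-agonist.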
An asterisk follows results filed as active; i = inactive; u = inconclusive; x = no result shown; [ ] = remark or other dose. Compounds with a hit are over-represented: about 11% of the library has one in this group of screens. Unless noted, calls follow the shape of the dose curve; as a rule, active = well fitted curve in the direction sought with a large enough effect; inconclusive = small, poorly fitted or top-dose-only effect, or another doubt; inactive = no such curve, though single readings can be large; an effect the other way counts as inactive or inconclusive. % is scaled to controls: 0 for no effect and ±100 for the full control effect; potency is read from the fitted curve at half-maximal effect.

SMILES	FLuc inh	HEK cytotox	NIH3T3 tox	NPR1 antag
C#CCNC(=O)c1ccc2oc(-c3ccncc3)nc2c1	x	u	-16%[138 µM]	x
O=C1NC(=NC2CCCC2)C2(CCCN(CC3CCCCC3)C2)N1c1cc(F)cc(F)c1 (stereo not drawn)	x	35µM*	28µM*	x
CN(C)c1ccc(C(=O)N2CCC(Cc3nc(-c4cnccn4)no3)CC2)cc1	i	-7%	-28%	-12%
CCN(CC)Cc1cnc2c(C(=O)N(C)Cc3cc(C)cc(C)n3)cnn2c1	i	i	1%	-1%
COc1ccc(C2Cn3cnc(C(=O)N4CCC(C(=O)NCc5ccncc5)CC4)c3CO2)cc1 (stereo not drawn)	u	-5%	0%	1%
COc1ccccc1-c1cccc(CN2CCCC(C(=O)Nc3cccc(Cl)c3)C2)c1 (stereo not drawn)	x	25µM*	16µM*	x
CC(C)c1cc(C(=O)N2CCn3nc(C(=O)Nc4ccccc4)cc3C2)n[nH]1	u	u	u	13µM*
CC(C)NC(=O)C1CCN(c2nc3ncccc3o2)CC1	x	3%[172 µM]	-1%[138 µM]	x
O=C1NCCCCCCN(C(=O)NCCc2ccccc2)[C@H]2CCC[C@@H]12	i	u	-10%	-6%
O=C(NCc1cccnc1)c1ccc2nnc(-c3cc(C(F)(F)F)cc(C(F)(F)F)c3)n2c1	x	i	-23%	x
CC#CCn1cc2c3c(cccc31)[C@H](CC(C)C)N[C@H](C(=O)N1CCN(C)CC1)C2	i	u	89µM*	2%[70.6 µM]
O=C1COc2ccc(-c3ccncc3)nc2CN1Cc1ccccc1	i	u	u	-17%[70.6 µM]
COc1ccc(C(=O)N[C@H]2C[C@@H](Cc3cc(CN(C)C)on3)C2(C)C)cc1	i	-19%[172 µM]	-16%[138 µM]	-3%[70.6 µM]
Cc1cc(C)n(Cc2ccc(C(=O)NCC3Cn4cccc4C(=O)N3C)o2)n1 (stereo not drawn)	i	-19%	-20%	-1%
COc1ccc(CN2C(=O)CO[C@H](c3ccc(NS(=O)(=O)c4ccc(F)cc4)cc3)[C@H]2CO)cc1	i	-20%	35µM*	1%
O=C(O)Cn1ccc2cc(OCc3cccc(-c4ccc(F)cc4F)c3)cnc21	20µM*	u	-3%[138 µM]	4%[70.6 µM]
O=C(NCc1ccccc1Cl)[C@@H]1CCCN1c1nccc(Nc2ccccc2Cl)n1	x	-36%	-30%	x
COc1ccc(C(=O)NCCn2ccn3nc(-c4cc(C)ccc4C)cc3c2=O)cc1OC	i	u	u	-19%
Cc1nn2c(c1-c1cccnc1N1CCOCC1)N(Cc1ccccc1F)CCC2	i	u	u	-18%[70.6 µM]
CC(C)c1noc([C@@H]2C[C@H](NC(=O)Nc3ccc(F)cc3)CN2C)n1	i	-28%[172 µM]	-22%[174 µM]	-9%[70.6 µM]
O=C(NC1CCN(c2cc(-c3ccc(Cl)cc3)[nH]n2)CC1)c1ccncc1	i	28µM*	u	u
COc1cccc(-c2cc3c(=O)n(CCNC(=O)COc4ccccc4)ccn3n2)c1	25µM*	-23%	-20%	-23%
COc1cccc(-c2noc(-c3ccc(-c4ccc(O)cc4)nc3)n2)c1OC	u	u	45µM*	-1%
Cc1ccc(C2(C(=O)N[C@@H]3COCC[C@@H]3OCc3ccccc3)CC2)cc1	i	45µM*	u	-10%
CCOc1ccccc1C(=O)N1CCN(c2cc(-c3ccc(Cl)cc3)[nH]n2)CC1	i	35µM*	18µM*	-28%
SMILES	FLuc inh	HEK cytotox	NIH3T3 tox	NPR1 antag
CCn1cc(-c2ccc(Cl)cc2)cc1C(=O)N1CCCN(C)CC1	i	25µM*	18µM*	-9%
Cc1cc(F)ccc1-c1cccc(COc2cnc3c(ccn3CC(=O)O)c2)c1	i	u	-10%[138 µM]	-1%[70.6 µM]
COCCN1C(=O)CCc2cc(NC(=O)COC)ccc21	i	6%	0%	1%
O=C(O)COc1ccc(-c2nccc3c2C(=O)N(Cc2c[nH]c4ccccc24)CC(COc2ccc(F)cc2F)O3)cc1 (stereo not drawn)	45µM*	i	u	3%
COc1ccc(C)cc1NC(=O)Cn1c(-c2ccc(F)cc2)nc(C)c(CCO)c1=O	i	79µM*	-13%	4%
O[C@@H]1C[C@@H](c2nc(-c3ccc4c(c3)OCO4)no2)N(Cc2ccccc2)C1	50µM*	u	u	-5%[70.6 µM]
COc1ccc(-c2ccc3c(c2)C(=O)N2CC[C@H](NC(=O)c4cccs4)[C@H]2C(=O)N3)cc1	25µM*	i	-6%	3%
O=C(C1CC1)N1CCC(Cc2nc(C3CCOCC3)no2)CC1	i	8%	-7%	6%
O=C(NCc1ccco1)c1cc(-c2ccccc2F)cc2c1OCCN2Cc1cccnc1	i	u	u	-29%
Cc1ccc(C(=O)N2CCc3onc(-c4cccc5ccccc45)c3C2)cc1	i	40µM*	u	-4%
Cc1ccc(Nc2ccnc(N3CCCC(C(=O)NCCc4ccccc4)C3)n2)cc1 (stereo not drawn)	x	u	28µM*	x
CN(C)C(=O)c1ccc(OC2CCN(C(=O)c3ccc(F)cc3)CC2)nc1	i	-26%	-24%	-9%
CC(C)(C)NC(=O)N1C[C@@H](Oc2cccnc2)C[C@H]1C(=O)N1CCCC1	i	-14%	-24%	-5%
CN(C)CCNC(=O)c1cc(-c2ccccc2F)cc2c1OCCN2Cc1cccnc1	i	63µM*	40µM*	-25%[70.6 µM]
O=C(Cc1ccccc1)N1CCCC2(CC(c3cccnc3)=NO2)C1 (stereo not drawn)	x	-4%	-9%	x
O=C(CC1CCCN(c2cnn(CC3CC3)c(=O)c2)C1)NCc1ccccc1 (stereo not drawn)	i	u	35µM*	-10%
Cc1ccc(C(=O)N2CCN(Cc3ccccc3-c3ccc(C)c(Cl)c3)CC2)cc1	x	40µM*	u	x
C=CCCC(CN1CCCOCC1)Oc1ncc(Cl)cn1 (stereo not drawn)	i	-25%	-7%	-8%
Oc1ccccc1CN1CCOC[C@H]1c1ncc(-c2ccc(F)cc2)[nH]1	i	u	-29%[138 µM]	-24%[70.6 µM]
CCN1C(=O)CCN(Cc2cn(C)c3ccccc23)CC12CCOCC2	x	79µM*	u	x
